p53 reactivation: re-activators of mutant p53. H1299 p53-A138V BP100-luciferase reporter, luminescence, 24 h. Potency, µM (top dose mostly 92.2 µM), for inactives: top-dose activity change, positive = activation, usual class: activators. 320,000 compounds, 0.063% hits. AID 504706; note: potency is the fitted concentration of half-maximal effect; % of control where 0% means no effect; nearly all actives have a fitted effect of over 45% in size
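H1299 (p53-null), stable ts p53-A138V + BP100-Luc; 1000 cells/well, Opti-MEM/10% FBS; cpd 4 pt, 1:5; 24 h, 37 deg C, 5% CO2; detection reagent 10 min RT; luminescence.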
RORgamma inh: ROR gamma (mouse) transcription inhibition; Potency, µM (highest dose often 53.6 µM), for the others: at the top dose activity change, negative = inhibition, usual class: inhibitors; AID 2551; Drosophila S2 Gal4-RORgamma UAS-luciferase reporter, 20 h; 310,000 compounds, 5.4% hits; note: potency is the fitted concentration of half-maximal effect; % is set by controls: 0 for no effect and ±100 for the full control effect; nearly all actives have a fitted effect of over 60% in size
Target sequence (P51450 whole entry, looked up, the tested form may be a part): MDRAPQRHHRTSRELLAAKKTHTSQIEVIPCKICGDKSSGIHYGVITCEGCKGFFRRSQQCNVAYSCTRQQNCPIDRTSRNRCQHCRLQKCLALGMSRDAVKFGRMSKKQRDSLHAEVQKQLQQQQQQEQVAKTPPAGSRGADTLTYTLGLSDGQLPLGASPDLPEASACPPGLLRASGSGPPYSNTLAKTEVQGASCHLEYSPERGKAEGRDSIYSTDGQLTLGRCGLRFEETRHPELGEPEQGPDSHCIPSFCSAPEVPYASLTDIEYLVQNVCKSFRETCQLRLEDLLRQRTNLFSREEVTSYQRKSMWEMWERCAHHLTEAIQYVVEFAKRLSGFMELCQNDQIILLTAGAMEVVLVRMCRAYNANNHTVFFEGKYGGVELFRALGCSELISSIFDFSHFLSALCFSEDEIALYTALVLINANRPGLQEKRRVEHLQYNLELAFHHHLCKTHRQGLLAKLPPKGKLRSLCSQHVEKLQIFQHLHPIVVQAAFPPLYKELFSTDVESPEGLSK
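Read-out: Photinus luciferase luminescence; inhibitors lower reporter signal. Insect Schneider cells with Gal4-ROR gamma fusion under metallothionein promoter, UAS reporter; 700 uM final copper sulfate induction, 20 hr, ambient temperature.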
VP16 counter: inhibits Gal4-VP16 luciferase reporter, ROR gamma counter-screen | Drosophila S2 Gal4-VP16 UAS-luciferase, luminescence, 20 h | Potency, µM (top dose mostly 53.6 µM), for the others: at the highest dose activity, negative = inhibition, hits mostly inhibitors | 310,000 compounds, 3.5% hits;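 note: Gal4-VP16 expression switched on by copper sulfate through the metallothionein promoter; potency is the fitted concentration of half-maximal effect; % is set by controls: 0 for no effect and ±100 for the full control effect; nearly all actives have a fitted effect of over 50% in size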
Giardia kill: Giardia lamblia killing | Giardia lamblia trophozoite viability | activity change, % at 7.66 µM, hits read low | 340,000 compounds, 0.15% hits | AID 540267; in the data active = activity change below about -80%; inconclusive = between about -30% and that limit;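 note: parasites exposed to compound for two days anaerobically before the ATP read; % is set by controls: 0 for no effect and ±100 for the full control effect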
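Viability, read as ATP luminescence: trophozoites at 100 cells/well, compound added, 48 hrs anaerobic at 37 deg C, then 15-30 min room-temperature development before reading.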
ELG1 repair inh: inhibitors of ELG1-dependent DNA repair in HEK293T cells; HEK293T ELG1-luciferase reporter, luminescence, 16 h; DNA damage induced by 5-fluorouridine; Potency, µM (series often up to 46.1 µM), for inactives: at the highest dose activity change, negative = inhibition, most hits filed as inhibitors; 330,000 compounds, 2.3% hits; note: potency is the fitted concentration of half-maximal effect; % is set by controls: 0 for no effect and ±100 for the full control effect; nearly all actives have a fitted effect of over 55% in size
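DMSO vehicle served as the neutral condition. Each well held 2,000 cells given 5-fluorouridine plus compound; after 16 hr at 37 °C/5% CO2, ONE-Glo was added and luciferase measured 30 min later.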
BRCA1 expr act: activators of BRCA1 expression; MCF7-BRCA1-FFLuc reporter, luminescence, 48 h; response scale: scaled: vehicle 0%, 10 µM genistein 100%; Potency, µM (titrated, usually from 46.1 µM), without a hit: at the highest dose activation, actives largely listed as activators; 380,000 compounds, 1.1% hits; AID 624202; note: potency is the fitted concentration of half-maximal effect; nearly all actives have a fitted effect of over 80% in size
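First, MCF7-BRCA1-FFLuc cells (2000/well) attach for 2 h; next, compounds are pin-added and incubated 48 h at 37 °C; finally, luciferase reagent is added and luminescence read after 15 min.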
Numbers without * were called inactive; ? = inconclusive; . = no result shown. In the library only some 7.6% were active in any assay of this set; here they are far more common. Unless noted, calls come from the whole dose curve; as a rule, active = well fitted curve in the direction sought with a large enough effect; inconclusive = small, poorly fitted or top-dose-only effect, or another doubt; inactive = no such curve, though single readings can be large; an effect the other way counts as inactive or inconclusive.

SMILES | p53 reactivation | RORgamma inh | VP16 counter | Giardia kill | ELG1 repair inh | BRCA1 expr act
FC(F)(F)c1ccccc1/C=N/n1c(C2CCCCC2)n[nH]c1=S | 7.9% | 7.94µM* | ? | -7.8 | -1.0% | 4.8%
CCN(c1ccccc1)S(=O)(=O)c1ccc(C(=O)NCC(c2ccccc2OC)N2CCCC2)cc1 (configuration not stated) | . | . | . | -8.7 | . | -24.6%
Cc1cc(C)c(C(=O)/C=C/c2cccs2)c(=O)[nH]1 | 6.4% | -17.2% | 5.6% | 1.4 | ? | -0.6%
CCS(=O)(=O)N1CCC(NC(=O)c2cc(OC)cc(OC)c2)CC1 | -2.2% | 14.9% | 7.2% | 11.7 | 0.9% | 7.8%
Cc1ccc(NC(=O)C(=O)NCCCN2CCOCC2)cc1C | . | . | . | . | . | 13.4%
CN(C)S(=O)(=O)c1cccc(NC(=O)CSc2nc3ccccc3n2-c2ccccc2)c1 | 8.3% | 35.9% | 4.2% | -26.1 | 18.4µM* | -77.9%
CNC(=O)c1[nH]cnc1C(=O)Nc1cccc(OC)c1 | 16.9% | 7.08µM* | 14.1µM* | -3.5 | ? | -6.9%
O=C1CC(c2ccc(F)cc2)CC2=C1C(c1ccc([N+](=O)[O-])o1)Nc1ccccc1N2 (configuration not stated) | 0.8% | ? | 32.3% | -90.1* | ? | -41.5%
Cn1c(SCC(=O)N2CCN(c3ccccc3)CC2)nnc1-c1ccccc1 | -12.1% | 3.2% | -7.3% | -7.7 | ? | -16.9%
Cc1ccc(C)c(N2CCN(C(=O)c3ccc(CS(=O)Cc4ccc(Cl)cc4)o3)CC2)c1 (configuration not stated) | -5.2% | 9.9% | 6.4% | -7.6 | 14.6µM* | -28.1%
CCOC(=O)c1ccc(NC(=O)c2ccccc2)cc1 | ? | 33.7% | 3.5% | -0.1 | ? | 2.82µM*
COc1ccc(OCC(=O)Nc2c(C(=O)N3CCC(N4CCCCC4)CC3)oc3ccccc23)cc1 | -0.7% | -0.8% | -6.8% | -13.3 | ? | 0.8%
NCCCCCc1cn([C@@H](CO)C(=O)NCCCCCCCCCCC(=O)N2CCNCC2)nn1 | 5.1% | . | . | 17.2 | 0.1% | 0.7%
O=C(N/N=C/c1ccc2nccnc2c1)c1ccccc1O | 12.0% | 6.31µM* | ? | . | ? | .
Fc1ccc(NC2=NCCCCC2)cc1 | 4.4% | -1.1% | 1.6% | 8.5 | 10.4% | -5.7%
O=C(N/N=C/c1cccc(C(F)(F)F)c1)c1ccccc1O | -2.9% | 10µM* | ? | 2.7 | 20.1% | 32.9%
CC1=NN(c2ccccc2)C(=O)/C1=C\c1cn(CCC#N)nc1-c1ccc(Cl)cc1 | -10.3% | -15.5% | 2.4% | 7.3 | -1.5% | -26.2%
COc1ccccc1NC(CC(=O)c1ccccc1)C(=O)OCC(=O)c1ccc(Br)cc1 (configuration not stated) | ? | 14.9% | ? | 0.9 | ? | -32.2%
Cc1ccc(/C=C2\SC(=S)N(CCCC(=O)Nc3ccccn3)C2=O)cc1 | -10.7% | 0.447µM* | 1.58µM* | 0.4 | ? | -88.1%
COc1ccc(/C=C2\CCc3c2nc2ccccc2c3C(=O)O)cc1OC | -1.3% | 8.91µM* | 11.2µM* | ? | ? | -18.1%
CCc1ccc(CN2CCC(n3nccc3NC(=O)c3ccccc3C)CC2)cc1 | -35.1% | 0.0% | -9.7% | 15.1 | ? | 2.5%
Cc1cc(C)c(S(=O)(=O)NCc2ccncc2)c(C)c1 | 0.3% | ? | 8.91µM* | 13.5 | ? | -80.3%
O=C(O)CNC(=S)N(Cc1cccs1)C1CCCCC1 | 0.8% | -1.3% | -9.3% | -1.9 | 16.0% | 0.5%
Cc1ccnc(NC(=S)N2CCN(c3cccc(C(F)(F)F)c3)CC2)c1 | ? | 0.316µM* | 0.562µM* | -15.2 | 13.3% | -31.1%
Cc1ccc(-c2nc3n(n2)C(=O)CC(c2ccc(Cl)cc2)S3)cc1 (configuration not stated) | . | . | . | . | . | 37.8%
SMILES | p53 reactivation | RORgamma inh | VP16 counter | Giardia kill | ELG1 repair inh | BRCA1 expr act
Cc1cc(-c2c(C)[nH]n(-c3ccccc3)c2=O)n(-c2ccccc2)n1 | 14.6% | -36.9% | -8.4% | 5.8 | -1.2% | 0.1%
COc1ccccc1C1CCN(C(=O)c2cccc([N+](=O)[O-])c2)CC1 | 2.8% | 6.7% | -2.2% | ? | ? | -17.8%
CC(C)[N+](C)(C)CC(O)COc1cccc2ccccc12 (configuration not stated) | . | -0.1% | -4.8% | . | . | .
CC(=O)CC(=O)Nc1ccc(C(N)=O)cc1 | 4.3% | 11.2µM* | -2.2% | 1.1 | 13.3% | 18.9%
COC(=O)c1c(NC(=O)CSc2nc(-c3ccco3)cc(C(F)(F)F)n2)sc2c1CCCC2 | 0.9% | -7.2% | 2.3% | -11.8 | 16.1% | 10.2%
CC(C)=CCC12Oc3cc(O)ccc3C1(O)Oc1cc3c(c(O)c1C2=O)C=CC(C)(C)O3 (configuration not stated) | . | . | . | -0.6 | . | -43.5%
CCOC(=O)c1c(NC(=O)C2C3C=CC(C3)C2C(=O)O)sc2c1CCC(C)C2 (configuration not stated) | 5.7% | 6.2% | -4.1% | -14.5 | -3.8% | -11.7%
CCN1C(=O)/C(=C/c2ccc(N3CCCC3)cc2)NC1=S | ? | 0.794µM* | -86.3% | 4.1 | ? | -8.5%
CSc1cccc(NC(=S)N2CCC(N(C)C3CCCCC3C)CC2)c1 (configuration not stated) | 3.7% | 12.6µM* | -70.7% | -21.6 | 5.0% | -23.3%
CCN1CCN(c2nc3c(c(=O)[nH]c(=O)n3C)n2Cc2ccccc2)CC1 | . | -2.7% | -2.8% | -8.1 | -5.2% | -3.5%
COC(=O)c1ccc(OS(=O)(=O)N(C)C)cc1 | 17.6% | ? | 27.2% | 4.5 | ? | ?
COc1ccc(-c2cc(C(=O)N/N=C/c3ccc4c(c3)OCO4)c3ccccc3n2)c(OC)c1 | -6.2% | -17.4% | -1.5% | 3.1 | ? | 19.4%
CCc1sc(C(=O)Nc2ccc(NC(C)=O)cc2)cc1C | -10.4% | ? | 18.4% | 10.5 | ? | 14.5%
Cc1cccc(NC(=S)NCC2CCCO2)c1 (configuration not stated) | 12.4% | ? | ? | -16.8 | 11.9% | 1.8%
COc1ccc(CCN2CC(C(=O)NC3CCOCC3)CCC2=O)cc1 (configuration not stated) | -1.3% | 20.8% | -0.8% | 19.1 | -2.8% | 1.9%
O=C1Nc2cc(C(=O)N3CCN(c4ccccn4)CC3)ccc2S/C1=C\c1ccccc1 | 6.7% | ? | -10.5% | 5.0 | 18.3µM* | 5.1%
Cc1ccccc1-c1ccc(CN2C(C)C(=O)N(Cc3cn(Cc4ccco4)nn3)CCS2(=O)=O)cc1 (configuration not stated) | . | . | . | . | . | -56.2%
Cc1nc(NCc2ccccn2)c2c3c(sc2n1)CCCC3 | -2.6% | 12.5% | -4.1% | 8.8 | -22.5% | -16.3%
O=C(Cn1cc(SCc2ccc(F)cc2)c2ccccc21)N1CCOCC1 | 28.2µM* | ? | ? | -19.8 | -1.0% | 87.0%
CC(C)(C)C(=O)NC(=S)NNC(=O)c1ccc(Cl)cc1Cl | 2.9% | 2µM* | ? | 2.1 | ? | -10.3%
